Source: PubChem
DT40 TDP1 no CPT: qHTS for Inhibitors of human tyrosyl-DNA phosphodiesterase 1 (TDP1): qHTS in cells in absence of CPT | DT40 Tdp1-/- hTDP1 cells, no CPT, ATP luminescence, 48 h | Potency, µM (top dose mostly 46.2 µM), for the others: at the highest dose activity change, negative = growth inhibition, most hits filed as inhibitors | actives 15% (n = 420,000); further: nearly all actives have a fitted effect of over 55% in size
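Seeded 400 DT40-hTDP1 cells/well (vehicle DMSO, no 20 nM CPT); pinned compounds; ≥48 hr at 37 °C; CellTiter-Glo luminescence as viability measure.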
KB-V1 MDR tox: kills drug-selected multidrug resistant KB-V1 cells | KB-V1 MDR cells viability, CellTiter-Glo, 72 h | Potency, µM (doses to about 46.1 µM), usual class: cytotoxic | actives 3.4% (n = 400,000); further: nearly all actives have a fitted effect of over 60% in size
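Potencies derive from concentration-effect curves fitted to normalized luminescence (CellTiter-Glo) of KB-V1 cells treated for 72 h at 37 degrees C in phenol-red-free DMEM containing 10% FBS.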
DT40 TDP1 CPT: DT40-hTDP1 cell growth loss with CPT. chicken DT40 Tdp1-/-;hTDP1 cells + 20 nM CPT, ATP luminescence, 48 h. Potency, µM (doses to about 46.2 µM), for inactives: at the highest dose activity change, negative = growth inhibition, usual class: inhibitors. actives 12% (n = 420,000). AID 686979; further: nearly all actives have a fitted effect of over 55% in size
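Chicken DT40 Tdp1-/- cells stably complemented with human TDP1 were seeded at 400 cells/well in medium containing 20 nM camptothecin, exposed to pin-transferred compounds, and grown at 37 °C for at least 48 hr. Viability was read as ATP luminescence.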
HT1080NT lethal: kills 2HG-producing HT-1080-NT fibrosarcoma cells; AID 686970; actives 1.6% (n = 360,000); Potency, µM (titrated, usually from 46.1 µM), for the others: top-dose activity, negative = less viability, most hits filed as cytotoxic; HT-1080-NT fibrosarcoma viability, CellTiter-Glo ATP luminescence, 48 h;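 further: NT is the 2HG producing partner of a matched IDH1 knockdown line; 0% = DMSO-treated cells and -100% = media-only wells without cells; nearly all actives have a fitted effect of over 55% in size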
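HT-1080-NT fibrosarcoma cells (2HG-overproducing), 750 cells/well in RPMI with 5% FBS, dosed after 2 h and incubated 48 h at 37C. CellTiter-Glo luminescence normalized to DMSO and no-cell wells; concentration-response curves fitted and classed.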
KB-3-1 cytotox: KB-3-1 parental cell cytotoxicity; Potency, µM (series often up to 46.1 µM), hits mostly cytotoxic; KB-3-1 viability, CellTiter-Glo ATP luminescence, 72 h; actives 1.4% (n = 400,000); further: nearly all actives have a fitted effect of over 60% in size
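Using CellTiter-Glo luminescence, growth of non-resistant KB-3-1 adenocarcinoma cells is assessed 72 h after pin-tool compound addition at 37 °C. Normalized responses across the concentration series yield fitted curves.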
HT1080 IDH1KD tx: toxicity to HT-1080 IDH1 knockdown cells (counter line) | actives 2% (n = 360,000) | HT-1080 IDH1 knockdown viability, ATP luminescence, 48 h | Potency, µM (top dose mostly 46.1 µM), inactives show top-dose activity, negative = toxicity, actives largely listed as cytotoxic | AID 686971;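 further: 0% = DMSO wells and -100% = cell-free medium wells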
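CellTiter-Glo luminescence after 48 h compound exposure at 37 degrees C of IDH1-knockdown HT-1080 cells in 5% FBS RPMI. %Activity scaled between DMSO wells and cell-free media wells, with curves fitted and assigned curve classes.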
Starred values were filed as active, the others as inactive; i = inactive; ? = inconclusive; · = no result given; [ ] = dose if it differs, or a comment. An excerpt weighted towards active compounds, which were near 19% of everything screened. The call rests on the fitted dose curve; in most records, active means well fitted curve in the direction sought with a large enough effect; inconclusive means small, poorly fitted or top-dose-only effect, or another doubt; inactive means no such curve, though single readings can be large; an effect the other way counts as inactive or inconclusive. Unless noted, on the % scale 0 is the no-effect control and ±100 the full control effect; potency means the concentration at half of the fitted maximal effect.

SMILES	DT40 TDP1 no CPT	KB-V1 MDR tox	DT40 TDP1 CPT	HT1080NT lethal	KB-3-1 cytotox	HT1080 IDH1KD tx
COC(=O)C1=C(C)NC2=C(C(=O)CC(C)(C)C2)C1c1ccccn1 (centres undefined)	-3%	i	2%	11%	i	20%
CC(=O)Nc1cccc(NC(=O)C(=O)NCC(c2ccco2)N2CCc3ccccc32)c1 (centres undefined)	?	i	?	-21%	i	-26%
CCCOc1ccc(CCc2n[nH]c(=S)n2Cc2ccccc2)cc1	21µM*	i	?	?	i	?
CCc1ccc(NC(=O)Cn2c(=O)n(CCCC(=O)NCCc3ccc(OC)c(OC)c3)c(=O)c3ccccc32)cc1	?	i	?	·	i	·
O=C(CNC(=O)c1ccc(F)cc1)OCc1cc(=O)n2nc(C3CC3)sc2n1	-1%	i	-15%	·	i	·
CCOc1ccc(NC(=O)CCC(=O)N2CCSc3ccccc32)cc1	16µM*	i	16µM*	-2%	i	0%
CCN(CC)C(=O)[C@H]1CC(CC(=O)NC/C=C(\C)CCC=C(C)C)C(=O)N2CCc3c([nH]c4ccc(OC)cc34)[C@]12C (some centres undefined)	?	?	?	?	?	16µM*
O=C(CN1C(=O)NC2(CCCC2)C1=O)N1CCN(Cc2ccccc2)CC1	-29%	i	4%	5%	i	-1%
Cc1cc(C(=O)COc2ccc(C#N)cc2)c(C)n1-c1ccc2c(c1)OCO2	9.2µM*	i	9.2µM*	-1%	?	-13%
CCOC(=O)c1ccc(-c2ccc(/C=N/NC(=O)CN(c3cccc(C)c3)S(C)(=O)=O)o2)cc1	15µM*	i	?	0%	i	0%
COc1cccc(C(=O)Nc2cccc3c2ccc2cccn23)c1	23µM*	i	16µM*	-23%	i	-28%
COc1ccc(-c2noc(CCC(=O)Nc3cc(Cl)c(OC)cc3OC)n2)cc1	18µM*	i	?	-26%	i	?
Cc1c(OCC(=O)N(C)c2ccccc2)ccc2c3c(c(=O)oc12)CCC3	-18%	9.2µM*	-6%	-4%	i	-6%
COc1ccccc1/C=C/C=N/n1c(-c2ccccc2)n[nH]c1=S	21µM*	i	?	1%	i	-3%
C[C@H](O)[C@@H]1C(=O)N2CCc3ccc(N4CCN(C)CC4)cc3[C@@H]2C[C@@H]1N(C)C(=O)c1cccnc1	-12%	i	-7%	7%	i	9%
COc1ccc(OC)c(CN2CCN(C(=O)c3cc4ccccc4cc3O)CC2)c1	?	?	?	1%	i	-1%
O=C1C=C(N2CCCCC2)c2ccccc2C1=O	6.5µM*	10µM*	3.7µM*	6.5µM*	12µM*	5.8µM*
CN(CC(=O)Nc1cccc(F)c1)C(=O)c1cc(-c2cccs2)nn1-c1ccccc1	16µM*	?	?	-5%	i	-12%
COc1ccc(N2CCN(c3nc4ccccc4n4c(C)nnc34)CC2)cc1	-9%	i	-6%	·	i	·
CCc1nc2c(OCC(=O)C(C)(C)C)cccn2c1N(C)C(=O)C1CC1	-23%	i	-1%	3%	i	18%
CN(C)c1ccc(S(=O)(=O)N2CCCCC2)cc1NC(=O)CCNC(=O)c1ccc(Cl)cc1	-6%	21µM*	-20%	-1%	i	-2%
O=C(NNc1ccccc1[N+](=O)[O-])Nc1cccc(Cl)c1	15µM*	i	21µM*	-9%	i	1%
CSc1ccc(CN2CCC(C)(Oc3ccc4ccccc4c3)C2)cc1 (centres undefined)	?	?	?	-27%	i	-14%
CCn1c(Nc2ccccc2Cl)nc2ccccc21	-26%	i	-20%	3%	i	11%
O=C(O)CSc1c2c(nc3cc(C(=O)Nc4ccc(F)c(Cl)c4)ccc13)CCCC2	-9%	i	-2%	0%	i	-2%
SMILES	DT40 TDP1 no CPT	KB-V1 MDR tox	DT40 TDP1 CPT	HT1080NT lethal	KB-3-1 cytotox	HT1080 IDH1KD tx
CCN(CC)CCNC(=O)c1ccc2c(=O)n3nc(Nc4cccc(Cl)c4C)sc3nc2c1	2.6µM*	?	4.6µM*	·	?	·
CC12CS(=O)(=O)CC1SC(=S)N2Cc1ccccc1 (centres undefined)	-5%	i	0%	-1%	i	-8%
O=C(/C=C\c1ccccc1)Nc1ccc(NC(=O)c2ccco2)cc1	23µM*	i	12µM*	?	i	?
Cc1ccc(-c2noc(CCC(=O)Nc3ccc(C)cn3)n2)cc1	-28%	i	-28%	12%	i	0%[9.24 µM]
CCn1c(N2CCN(S(=O)(=O)c3ccc(F)cc3)CC2)nc2ccccc21	15µM*	12µM*	?	-14%	?	-15%
CCOc1ccc(S(=O)(=O)N(CCO)CCO)cc1-c1nc2c(C(C)(C)C)nn(C)c2c(=O)[nH]1	18µM*	i	?	-16%	i	-11%
O=C(c1ccco1)N1CCCC(c2nc3c(nnn3Cc3ccc(F)cc3)c(=O)[nH]2)C1 (centres undefined)	-8%	i	5%	5%	i	3%
Cc1cc(Cl)ccc1OCCCC(=O)Nc1cccnc1	23µM*	i	15µM*	-8%	i	-18%
O=C(Nc1ccncc1)c1cc(C2CCCCN2C(=O)CCc2ccccc2)on1 (centres undefined)	?	?	?	-4%	i	20%
CS(=O)(=O)N(CC(=O)N1CCN(c2ccccc2F)CC1)C1CCCCC1	?	?	-28%	-1%	i	-1%
CN(CC(=O)Nc1cccc(F)c1)CC(=O)Nc1ccccc1[N+](=O)[O-]	12µM*	?	23µM*	0%	i	-1%
Cc1cccc(N(C)C(=O)c2cc3cc4ccc(C)cc4nc3o2)c1	18µM*	12µM*	12µM*	?	?	13µM*
COc1cc(C(=O)NCC(c2ccco2)N2CCc3ccccc3C2)cc(OC)c1OC (centres undefined)	?	?	?	3%	i	1%
COc1ccc(CN(C)C(=O)c2oc3ccccc3c2CSC)cc1F	21µM*	?	23µM*	-16%	i	-27%
